For this assay, the target named is Torsin-1A-interacting protein 2 (Homo sapiens) (UniProt Q8NFQ8). In words: LULL1 binders on small-molecule microarray, primary screen, cell lysate, human LULL1 lysate, 635/667 nm fluorescence (AID 1092).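 Note: probe is lysate of COS7 cells overexpressing human LULL1; score merges per-feature 667 nm fluorescence with signal-to-noise.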 To be noted: hLULL1 lysate binding, 635 nm fluorescence, higher = more signal.
Chain of Torsin-1A-interacting protein 2 (Homo sapiens) (Q8NFQ8 whole entry, looked up): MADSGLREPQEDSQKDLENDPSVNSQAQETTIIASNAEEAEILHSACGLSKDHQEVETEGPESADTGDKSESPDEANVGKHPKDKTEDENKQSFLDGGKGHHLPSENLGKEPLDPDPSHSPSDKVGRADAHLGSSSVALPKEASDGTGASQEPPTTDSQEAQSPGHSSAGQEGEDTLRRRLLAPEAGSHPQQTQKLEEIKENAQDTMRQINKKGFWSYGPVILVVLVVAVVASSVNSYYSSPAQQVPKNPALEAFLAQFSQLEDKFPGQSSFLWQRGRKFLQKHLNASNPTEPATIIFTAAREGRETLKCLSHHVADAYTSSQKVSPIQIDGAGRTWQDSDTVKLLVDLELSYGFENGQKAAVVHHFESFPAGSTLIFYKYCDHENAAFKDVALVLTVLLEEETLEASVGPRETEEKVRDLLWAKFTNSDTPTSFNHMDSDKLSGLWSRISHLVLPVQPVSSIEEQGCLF
In turn, `C[C@@]1([C@@H](NC(=O)c2ccccc2)c2ccc(-c3ccccc3)cc2)C[C@H]1C1CCCCC1` yielded a composite z-score of 0.429.
In the case of `C=CCC(OC(C)=O)[C@@H]1[C@@H](N(Cc2ccc(-c3cccc(C(F)(F)F)c3)o2)C(=O)Cc2ccc(F)cc2)c2cc(OCCCO)ccc2N1C(=O)Cc1ccc(OC)cc1` (stereo not given in full), the composite z-score is -2.02.
The compound `COC(=O)c1c(CC[C@@H](CO)NC(=O)N[C@@H](C)Cn2cc(C3(O)CCCCC3)nn2)oc(C(C)=O)c1C(=O)OC` returned a composite z-score of 1.16.
`C=CCC(OC(C)=O)[C@@H]1[C@@H](N(Cc2ccc(-c3cccc(C(F)(F)F)c3)o2)C(=O)c2ccc(-c3ccccc3)cc2)c2cc(OCCCO)ccc2N1C(=O)c1ccc(-c2ccccc2)cc1` (stereo not given in full) had a composite z-score of 1.03.
`COCCOC(=O)N1C(=O)[C@@]2(c3cc(C#Cc4ccc(OC)cc4)ccc31)[C@H](C(N)=O)[C@H]1C(=O)O[C@H](c3ccccc3)[C@H](c3ccccc3)N1[C@@H]2c1ccccc1OCCO` registered a composite z-score of 2.33.
The value for `CCN(CC)c1ccc(N2CC=CC34O[C@@H]5/C=C\CCCOC(=O)C5[C@H]3C(=O)N(CCO)[C@@H]4C2=O)cc1` (stereo not given in full) was 1.3.
`CC(C)N1C(=O)[C@@]2(Cc3ccccc31)c1ccccc1C(=O)N(C1CCCCC1)[C@H]2c1ccc(CO)cc1` gave a composite z-score of 2.01.
The compound `CN(C)C(=O)[C@]1(Cc2ccccc2CN=[N+]=[N-])N=C(c2ccc(OCCCO)cc2)O[C@@H]1c1ccccc1CN=[N+]=[N-]` yielded a composite z-score of 3.59.
The compound `O=C1c2ccccc2[C@](Cc2ccccc2I)(C(=O)NC2CC2)[C@H](c2ccc(CO)cc2)N1Cc1ccccc1` displayed a composite z-score of 2.86.
In turn, `COCCOC(=O)N1C(=O)[C@@]2(c3cc(C#CC4(O)CCCCCC4)ccc31)[C@H](c1ccc(O)cc1)N1[C@H](c3ccccc3)[C@H](c3ccccc3)OC(=O)[C@H]1[C@@H]2C(=O)Nc1nc2ccccc2s1` registered a composite z-score of 3.08.
